Test results published in the supplement of paper PMC11634586.
Structures can show the parent of a compound that is named as a salt. Values without a mark were called inactive.

Each compound was assayed on NCI-H1688 (assay: inhibition of cell viability relative to untreated control (fraction); higher = stronger growth inhibition, active = 0.5 or more). Details: 30 µM; 24 h.
Procedure, shortened: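 After seeding at 3 × 10^3 cells/well in 96-well plates and a 24 h wait, NCI-H1688 small cell lung cancer cells received a natural compound library (TargetMol) at 30 µM for 24 h, kept at 37°C with 5% CO2. Triplicate readings of Cell Counting Kit-8 absorbance at 450 nm measured viability. Each value is the inhibition of cell viability as a fraction, derived from viability normalised to untreated cells.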
In the case of `O=C1C[C@@H](c2ccccc2)Oc2cc(O)cc(O)c21` [Pinocembrin], the “inhibition of cell viability” value is reported as -0.374.
With `CN[C@@H]1[C@H](O[C@H]2[C@H](O[C@H]3[C@H](O)[C@@H](O)[C@H](N=C(N)N)[C@@H](O)[C@@H]3N=C(N)N)O[C@@H](C)[C@]2(O)C=O)O[C@@H](CO)[C@H](O)[C@H]1O` [Streptomycin sulfate] the “inhibition of cell viability” value was -0.138.
`O=C(O)C1=CO[C@@H](O[C@@H]2O[C@H](CO)[C@@H](O)[C@H](O)[C@H]2O)[C@@H]2C(CO)=CC[C@H]12` [Geniposidic Acid] was tested, and the “inhibition of cell viability” value was -0.0628.
With `C[C@@H]1O[C@@H](O[C@H]2[C@H](Oc3cc(O)c4c(=O)cc(-c5ccc(O)cc5)oc4c3)O[C@H](CO)[C@@H](O)[C@@H]2O)[C@H](O)[C@H](O)[C@H]1O` [Rhoifolin] the “inhibition of cell viability” value was 0.127.
For `O=C(O)C1=C[C@@H](O)[C@@H](O)[C@H](O)C1` [Shikimic Acid], the “inhibition of cell viability” value was 0.0707.
`CCOC(=O)/C=C/c1ccc(O)c(OC)c1` [Ethyl ferulate] was tested, and the “inhibition of cell viability” value was -0.0133.
In the case of `O=C(O)C(O)Cc1ccc(O)c(O)c1` (configuration not stated) [Sodium Danshensu], the “inhibition of cell viability” value is reported as -0.0463.
For `C=CCc1ccc(O)c(-c2cc(CC=C)ccc2O)c1` [Magnolol], the “inhibition of cell viability” value was -0.288.
For `OC[C@@H](O)[C@@H](O)CO` [Erythritol], the “inhibition of cell viability” value was 0.038.
For `O=C(O)c1cc(=O)[nH]c(=O)[nH]1` [Orotic acid], the “inhibition of cell viability” value was -0.0262.
In the case of `OC[C@H]1O[C@H](O[C@]2(CCl)O[C@H](CCl)[C@@H](O)[C@@H]2O)[C@H](O)[C@@H](O)[C@H]1Cl` [Sucralose], the “inhibition of cell viability” value is reported as 0.0847.
In the case of `O=C(O)/C=C/CCCCCCCO` [10-Hydroxy-2-decenoic acid], the “inhibition of cell viability” value is reported as 0.323.
For `COc1ccc2ccc(=O)oc2c1CC=C(C)C` [Osthole], the “inhibition of cell viability” value was 0.166.
With `C=C[C@H]1CN2CC[C@H]1C[C@H]2[C@H](O)c1ccnc2ccc(OC)cc12` [Quinine] the “inhibition of cell viability” value was 0.162.
In the case of `COc1cc(C(=O)O)cc(OC)c1O` [Syringic acid], the “inhibition of cell viability” value is reported as 0.0408.
With `O=c1ccc2ccc(O)cc2o1` [7-Hydroxycoumarin] the “inhibition of cell viability” value was -0.0276.
`C[C@@H]1CC[C@]2(C(=O)O[C@@H]3O[C@H](CO)[C@@H](O)[C@H](O)[C@H]3O)CC[C@]3(C)C(=CC[C@@H]4[C@@]5(C)CC[C@H](O)[C@@](C)(CO)[C@@H]5CC[C@]43C)[C@@H]2[C@]1(C)O` [Pedunculoside] was tested, and the “inhibition of cell viability” value was 0.134.
For `OCC1OC(OC2C(CO)OC(O)C(O)C2O)C(O)C(O)C1O` [D-Cellobiose], the “inhibition of cell viability” value was -0.12.
`O=C(O)c1cc(O)ccc1O` [Gentisic acid] was tested, and the “inhibition of cell viability” value was -0.166.
For `CNC[C@@H](O)c1ccc(O)c(O)c1` [L-Adrenaline], the “inhibition of cell viability” value was 0.0228.
For `C/C=C1\[C@H]2C=C(C)C[C@]1(N)c1ccc(=O)[nH]c1C2` [(-)-Huperzine A (HupA)], the “inhibition of cell viability” value was 0.178.
With `COc1ccccc1O` [Guaiacol] the “inhibition of cell viability” value was -0.0875.
`COC1=C(OC)C(=O)C(C/C=C(\C)CC/C=C(\C)CC/C=C(\C)CC/C=C(\C)CC/C=C(\C)CC/C=C(\C)CC/C=C(\C)CC/C=C(\C)CC/C=C(\C)CCC=C(C)C)=C(C)C1=O` [Coenzyme Q10 (CoQ10)] was tested, and the “inhibition of cell viability” value was -0.0281.
For `CC(C)=CCC[C@](C)(O[C@@H]1O[C@H](CO)[C@@H](O)[C@H](O)[C@H]1O)[C@H]1CC[C@]2(C)[C@@H]1[C@H](O)C[C@@H]1[C@@]3(C)CC[C@H](O)C(C)(C)[C@@H]3[C@@H](O[C@@H]3O[C@H](CO)[C@@H](O)[C@H](O)[C@H]3O[C@@H]3O[C@@H](C)[C@H](O)[C@@H](O)[C@H]3O)C[C@]12C` [Ginsenoside Re], the “inhibition of cell viability” value was -0.0285.
`OC[C@H]1O[C@H](O[C@H]2[C@H](O)[C@@H](O)[C@H](O)O[C@@H]2CO)[C@H](O)[C@@H](O)[C@@H]1O` [Maltose] was tested, and the “inhibition of cell viability” value was 0.0503.
With `C/C=C(/C)C(=O)OC(C)(C)[C@@H]1Cc2c(ccc3ccc(=O)oc23)O1` [Columbianadin] the “inhibition of cell viability” value was 0.338.
In the case of `O=c1ccc2cc(O)c(O)cc2o1` [Esculetin], the “inhibition of cell viability” value is reported as 0.643 (active).
For `CC1=CC(=O)CC(C)(C)C1=O` [Ketoisophorone], the “inhibition of cell viability” value was -0.175.
For `C[C@H](CCC(=O)O)[C@H]1CC[C@H]2[C@@H]3C[C@H](O)[C@@H]4C[C@H](O)CC[C@]4(C)[C@H]3CC[C@]12C` [Hyodeoxycholic acid (HDCA)], the “inhibition of cell viability” value was -0.163.
With `OC[C@H]1O[C@@H]2O[C@H]3[C@H](O)[C@@H](O)[C@@H](O[C@H]4[C@H](O)[C@@H](O)[C@@H](O[C@H]5[C@H](O)[C@@H](O)[C@@H](O[C@H]6[C@H](O)[C@@H](O)[C@@H](O[C@H]7[C@H](O)[C@@H](O)[C@@H](O[C@H]8[C@H](O)[C@@H](O)[C@@H](O[C@H]1[C@H](O)[C@H]2O)O[C@@H]8CO)O[C@@H]7CO)O[C@@H]6CO)O[C@@H]5CO)O[C@@H]4CO)O[C@@H]3CO` [Beta-Cyclodextrin] the “inhibition of cell viability” value was 0.0604.
`COc1cc2c(cc1OC)[C@@H]1Cc3ccc(OC)c(OC)c3CN1CC2` [Tetrahydropalmatine] was tested, and the “inhibition of cell viability” value was 0.242.
With `O=C(O)CCCC[C@@H]1CCSS1` [Thioctic acid] the “inhibition of cell viability” value was -0.0532.
In the case of `C/C(=C\C(=O)OCCCCCCCCC(=O)O)C[C@@H]1OC[C@H](C[C@@H]2O[C@H]2[C@@H](C)[C@H](C)O)[C@@H](O)[C@H]1O` [Mupirocin], the “inhibition of cell viability” value is reported as 0.0375.
In the case of `O=C1/C(=C2\Nc3ccccc3C2=O)Nc2ccccc21` [Indigo], the “inhibition of cell viability” value is reported as -0.275.
For `CCCCCCCCCCCCCCCCCCCCCCO` [Behenic alcohol], the “inhibition of cell viability” value was -0.0686.
`C=C1CC[C@H]2O[C@]2(C)CC[C@@H]2[C@@H]1CC2(C)C` [Caryophyllene oxide] was tested, and the “inhibition of cell viability” value was -0.0678.
`CC(C)=C1C/C=C(\C)CC/C=C(\C)CC1=O` [Germacrone] was tested, and the “inhibition of cell viability” value was 0.245.
